Among the test systems are HCT-15 colon; HT29 colon; SNB-75 CNS; SNB-19 CNS; U251 CNS; PC-3 prostate; SK-MEL-5 melanoma; UACC-62 melanoma; LOX IMVI melanoma; SK-MEL-28 melanoma; EKVX NSCLC; SN12C renal; UO-31 renal; TK-10 renal; ACHN renal; CAKI-1 renal; A498 renal; CCRF-CEM leukemia; MOLT-4 leukemia.
Holding throughout (test): NCI-60 one-dose screen, 48 h (100 = growth as untreated, 0 = no growth, -100 = all killed)
Holding throughout (details): 10 µM unless noted

About 83,000 compounds went through this panel and 20% of them were active in at least one assay; those are over-represented in the sample as a whole.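 The endpoint reported here, percent growth, reads 100 for growth as untreated, 0 for no net growth and -100 for all cells dead.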 Values without a mark were called inactive. The source made the active and inactive calls. Rule for the calls: active = growth percent below 10; inactive = the rest.

Take `COc1cc2cc(NCc3ccc(Cl)cc3)nc(C)c2cc1OC`: the growth is 47% in the assay with HCT-15 colon; 10% in the assay with HT29 colon; 96.3% with SNB-75 CNS; 42.6% with SNB-19 CNS; 30.9% with U251 CNS; 37.9% with PC-3 prostate. Besides, the growth in the assay with SK-MEL-5 melanoma was 31.3%; in the assay with UACC-62 melanoma, 8.46% (active); in the assay on LOX IMVI melanoma, 5.76% (active); in the assay on SK-MEL-28 melanoma, 29.9%; in the assay on EKVX NSCLC, 64.9%; in the assay on SN12C renal, 42%. Moreover, the growth in the assay with UO-31 renal is 41.4%; with TK-10 renal, 44.9%; with ACHN renal, 54.8%; with CAKI-1 renal it was 59.8%; in the assay with A498 renal, 26%; with CCRF-CEM leukemia, 27.9%. Moreover, the growth in the assay with MOLT-4 leukemia is 27.6%.
As to `CC(=O)c1cnc2ccc(-c3cc(Cl)c(O)c(Cl)c3)nc2c1NC1CCC(CN(C)C)CC1` (stereo not drawn), the growth in the assay on HCT-15 colon is 0.375% [2.5 µM] (active); in the assay with HT29 colon it was 0.58% [2.5 µM] (active); in the assay on SNB-75 CNS, -96.9% [2.5 µM] (active); with SNB-19 CNS it was 5.41% [2.5 µM] (active); in the assay with U251 CNS it was -26.6% [2.5 µM] (active); with PC-3 prostate, -12% [2.5 µM] (active). Also, the growth is -86.5% [2.5 µM] (active) in the assay with SK-MEL-5 melanoma; -70.9% [2.5 µM] (active) in the assay on UACC-62 melanoma; -61.2% [2.5 µM] (active) with LOX IMVI melanoma; -39.8% [2.5 µM] (active) with SK-MEL-28 melanoma; -15.9% [2.5 µM] (active) in the assay with EKVX NSCLC; -7.95% [2.5 µM] (active) in the assay with SN12C renal. The growth with UO-31 renal is -33.1% [2.5 µM] (active); with TK-10 renal, -59.7% [2.5 µM] (active); in the assay on ACHN renal, -0.784% [2.5 µM] (active); with CAKI-1 renal, -49.4% [2.5 µM] (active); in the assay on A498 renal, -88% [2.5 µM] (active); with CCRF-CEM leukemia, 1.45% [2.5 µM] (active). Moreover, the growth in the assay on MOLT-4 leukemia was -36.4% [2.5 µM] (active).
As for `CN(c1ncccc1CNc1nc(Nc2ccc3c(c2)CC(=O)N3)ncc1C(F)(F)F)S(C)(=O)=O`, the growth with HCT-15 colon was 2.3% (active); with HT29 colon it was -28.4% (active); in the assay on SNB-75 CNS, -43.3% (active); in the assay on SNB-19 CNS, 7.98% (active); in the assay on U251 CNS, -0.121% (active); in the assay on PC-3 prostate, 7.2% (active). Moreover, the growth with SK-MEL-5 melanoma is -38.3% (active); in the assay with UACC-62 melanoma, -64.6% (active); in the assay with LOX IMVI melanoma it was 2.21% (active); with SK-MEL-28 melanoma, -16.1% (active); in the assay with EKVX NSCLC it was 8.69% (active); in the assay with SN12C renal it was 9.55% (active). Moreover, the growth with UO-31 renal was -4.35% (active); in the assay with TK-10 renal it was 0.859% (active); in the assay on ACHN renal it was -0.448% (active); with CAKI-1 renal, 12.1%; in the assay with CCRF-CEM leukemia it was 3.5% (active); in the assay with MOLT-4 leukemia, 0.451% (active).
Regarding `CC(=O)C1CC(C)CCC1C(C)C` (stereo not drawn), the growth in the assay on HCT-15 colon was 104%; in the assay with HT29 colon, 101%; in the assay on SNB-75 CNS, 81.1%; with SNB-19 CNS, 91.1%; in the assay with U251 CNS, 107%; with PC-3 prostate, 55.4%. Moreover, the growth is 98.9% with SK-MEL-5 melanoma; 85.3% with UACC-62 melanoma; 86.6% with LOX IMVI melanoma; 123% with SK-MEL-28 melanoma; 106% in the assay on EKVX NSCLC; 83.8% with SN12C renal. In addition, the growth in the assay on UO-31 renal was 67.4%; with TK-10 renal, 83.2%; with ACHN renal, 87.8%; in the assay on CAKI-1 renal it was 122%; in the assay with A498 renal it was 92.4%; in the assay on CCRF-CEM leukemia it was 70.5%. In addition, the growth in the assay on MOLT-4 leukemia was 83.1%.
Turning to `CN1[C@@H]2CC[C@H]1/C(=C\c1ccccc1)C1=C2[C@@H](c2ccccc2)C(C#N)=C(N)O1`, the growth was 81.1% with HCT-15 colon; 67.7% in the assay with HT29 colon; 80.4% in the assay with SNB-75 CNS; 83.6% in the assay with SNB-19 CNS; 77.7% with U251 CNS; 72.8% in the assay on PC-3 prostate. Besides, the growth is 74.1% with SK-MEL-5 melanoma; 73.9% with UACC-62 melanoma; 97.8% with LOX IMVI melanoma; 104% in the assay with SK-MEL-28 melanoma; 98.4% in the assay with EKVX NSCLC; 75.2% in the assay on SN12C renal. For the same molecule, the growth with UO-31 renal was 61.7%; with TK-10 renal it was 89.5%; in the assay with ACHN renal, 97.4%; with CAKI-1 renal, 87.4%; in the assay with A498 renal, 70.3%; in the assay on CCRF-CEM leukemia it was 70.6%. Besides, the growth with MOLT-4 leukemia was 67.4%.
As for `FC(F)(F)c1ccc(CNc2ccc(Cc3c[nH]c4ncc(Cl)cc34)cn2)cn1`, the growth in the assay on HCT-15 colon was 19.9%; in the assay on HT29 colon it was 2.92% (active); in the assay with SNB-75 CNS, 9.21% (active); with SNB-19 CNS, 37%; in the assay on U251 CNS it was 18.2%; in the assay on PC-3 prostate, 18.3%. Besides, the growth with SK-MEL-5 melanoma was -59.8% (active); with UACC-62 melanoma, 6.74% (active); with LOX IMVI melanoma it was 15.2%; in the assay on SK-MEL-28 melanoma, 17.8%; with EKVX NSCLC it was 30.3%; in the assay with SN12C renal, 52.2%. Also, the growth is 10.7% in the assay with UO-31 renal; 18.3% in the assay with TK-10 renal; 31.6% with ACHN renal; 25.2% in the assay on CAKI-1 renal; 18.3% in the assay with A498 renal; 23.4% in the assay on CCRF-CEM leukemia. For the same molecule, the growth in the assay with MOLT-4 leukemia was 7.19% (active).
